The panel holds about 79,000 compounds, 15% with a hit somewhere; the sample as a whole holds those more often. Calls of active or inactive are those of the source. Cut-off read from the data, not from the text of the source: active = growth inhibition above about 70%; inactive = the rest.
Experiments:
[1] = NCI Yeast Anticancer Drug Screen. Data for the rad52 strain (AID 147);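 note: 0% = growth of vehicle-treated control cultures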; conditions: S. cerevisiae rad52 mutant growth inhibition, hits give high values
How it was run: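 Read-out: growth inhibition versus vehicle-treated controls. Cells were a DNA repair-deficient yeast strain treated with compounds.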

[2] = NCI Yeast Anticancer Drug Screen. Data for the rad50EPP+ strain (AID 151);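 note: 0% = growth of vehicle-treated control cultures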; conditions: S. cerevisiae rad50 mutant strain, hits give high values
How it was run: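 Growth inhibition read against vehicle controls in rad50EPP+ yeast, a strain altered in DNA damage repair, after compound exposure.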

[3] = NCI Yeast Anticancer Drug Screen. Data for the mgt1 strain (AID 153); conditions: S. cerevisiae mgt1 mutant growth inhibition, hits give high values
How it was run: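 mgt1 yeast grown with test compound; read-out is growth inhibition versus vehicle-treated cultures.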

[4] = NCI Yeast Anticancer Drug Screen. Data for the rad50 strain (AID 155);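 note: 0% = growth of vehicle-only cultures of the same strain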; conditions: S. cerevisiae rad50 strain growth inhibition, hits give high values
How it was run: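 Readout: growth inhibition relative to vehicle-treated cultures. Compound exposure was carried out in a genetically defined yeast strain deficient in DNA damage repair.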

[5] = NCI Yeast Anticancer Drug Screen. Data for the mec2-1 strain (AID 157); conditions: S. cerevisiae mec2-1 strain, hits give high values
How it was run: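 Yeast mec2-1 mutant treated with compound. Readout: growth inhibition vs vehicle controls.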

[6] = NCI Yeast Anticancer Drug Screen. Data for the rad14 strain (AID 159);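 note: 0% = growth of vehicle-treated control cultures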; conditions: S. cerevisiae rad14 strain growth inhibition, hits give high values
How it was run: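 Growth inhibition vs vehicle controls; genetically altered yeast strain (DNA damage repair defect) treated with test compounds.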

[7] = NCI Yeast Anticancer Drug Screen. Data for the sgs1 mgt1 strain (AID 161);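 note: 0% = growth of cultures given vehicle only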; conditions: S. cerevisiae sgs1 mgt1 strain, hits give high values
How it was run: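 Test agents were incubated with a DNA-repair-mutant yeast strain. Growth was then read and compared against vehicle-treated controls.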

[8] = NCI Yeast Anticancer Drug Screen. Data for the CLN2oe strain (AID 163);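 note: 0% = growth of vehicle-only control cultures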; conditions: S. cerevisiae CLN2oe strain, hits give high values
How it was run: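 Read-out: yeast growth inhibition, expressed relative to vehicle-only controls. The strain bears an engineered cell-cycle alteration.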

[9] = NCI Yeast Anticancer Drug Screen. Data for the cln2 rad14 strain (AID 165);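 note: 0% = growth equal to vehicle treated cultures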; conditions: S. cerevisiae cln2 rad14 strain, hits give high values
How it was run: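 cln2 rad14 yeast strain; compound exposure; growth inhibition read vs vehicle controls.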

[10] = NCI Yeast Anticancer Drug Screen. Data for the bub3 strain (AID 167); conditions: S. cerevisiae bub3 mutant strain, hits give high values
How it was run: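 Readout: yeast growth inhibition, expressed relative to vehicle-only wells. The test organism is a mutant strain from a panel with lesions in DNA repair or checkpoint genes.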

[11] = NCI Yeast Anticancer Drug Screen. Data for the wt2 strain (AID 169);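 note: 0% = growth of vehicle-treated yeast cultures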; conditions: S. cerevisiae wt2 strain growth inhibition, hits give high values
How it was run: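 Read-out: growth inhibition versus vehicle-treated control cultures after compound exposure of the yeast strain.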

[12] = NCI Yeast Anticancer Drug Screen. Data for the sgs1 strain (AID 173);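 note: 0% = growth of vehicle-only control cultures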; conditions: S. cerevisiae sgs1 mutant, hits give high values
How it was run: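 Read-out: yeast growth inhibition relative to vehicle controls, following compound exposure of a strain with a defined DNA repair/cell cycle alteration.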

[13] = NCI Yeast Anticancer Drug Screen. Data for the mlh1 rad18 strain (AID 175); conditions: S. cerevisiae mlh1 rad18 strain growth inhibition, hits give high values
How it was run: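 Yeast w/ defined DNA-repair lesions; compound exposure; growth vs vehicle controls → % inhibition.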

[14] = NCI Yeast Anticancer Drug Screen. Data for the rad18 strain (AID 177); conditions: S. cerevisiae rad18 mutant growth inhibition, hits give high values
How it was run: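 Readout: growth inhibition vs vehicle controls. Cells: genetically altered yeast strain, DNA repair defect.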

[15] = NCI Yeast Anticancer Drug Screen. Data for the mlh1 strain (AID 171);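 note: 0% = growth of vehicle-treated control cultures of the same strain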; conditions: S. cerevisiae mlh1 strain growth inhibition, hits give high values
How it was run: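 Read-out: growth inhibition versus vehicle controls. Strain: engineered yeast with a defined DNA repair or cell cycle defect, compound-treated.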

[16] = at 5.0 µM (retest, dose inferred, filed as 0.5)
[17] = at 50.0 µM (retest, dose inferred, filed as 5.0)

Measured: growth inhibition

CCCc1cc(C(=O)OCC)cc(CCC)c1O
active: [1]; at 100.0 µM 97% | [3]; at 100.0 µM 97% | [4]; at 50.0 µM 93.1% | [4]; at 100.0 µM 98% | [5]; at 50.0 µM 96.1% | [5]; at 100.0 µM 95% | [6]; at 100.0 µM 96% | [7]; at 50.0 µM 79.3% | [8]; at 100.0 µM 96% | [9]; at 50.0 µM 93.8% | [10]; [17] 77% | [10]; at 50.0 µM 96.7% | [10]; at 100.0 µM 97% | [11]; at 100.0 µM 94% | [12]; at 100.0 µM 95% | [13]; at 50.0 µM 93.5% | [14]; at 100.0 µM 98%
inactive: [1]; at 1.2 µM -2% | [1]; at 3.7 µM -8% | [1]; at 11.0 µM -9% | [1]; at 33.0 µM -11% | [2]; at 1.2 µM -2% | [2]; at 3.7 µM 3% | [2]; at 11.0 µM 14% | [2]; at 33.0 µM 21% | [2]; at 100.0 µM 25% | [3]; at 1.2 µM -3% | [3]; at 3.7 µM -4% | [3]; at 11.0 µM -9% | [3]; at 33.0 µM -12% | [4]; at 1.2 µM -8% | [4]; at 3.7 µM -49% | [4]; [16] 5% | [4]; at 11.0 µM 16% | [4]; at 33.0 µM 0% | [4]; [17] 3% | [5]; at 1.2 µM -4% | [5]; at 3.7 µM -5% | [5]; [16] -47% | [5]; at 11.0 µM -13% | [5]; at 33.0 µM -12% | [5]; [17] 8% | [6]; at 1.2 µM -1% | [6]; at 3.7 µM -2% | [6]; at 11.0 µM -11% | [6]; at 33.0 µM -8% | [7]; [16] 1% | [7]; [17] 27% | [8]; at 1.2 µM -1% | [8]; at 3.7 µM -6% | [8]; at 11.0 µM -9% | [8]; at 33.0 µM -30% | [9]; [16] 2% | [9]; [17] -29% | [10]; at 1.2 µM 0% | [10]; at 3.7 µM 10% | [10]; [16] 31% | [10]; at 11.0 µM 39% | [10]; at 33.0 µM 63% | [11]; at 1.2 µM -1% | [11]; at 3.7 µM 4% | [11]; at 11.0 µM -7% | [11]; at 33.0 µM -3% | [12]; at 1.2 µM -2% | [12]; at 3.7 µM -2% | [12]; at 11.0 µM -3% | [12]; at 33.0 µM 18% | [13]; [16] 2% | [13]; [17] 7% | [14]; at 1.2 µM -6% | [14]; at 3.7 µM 0% | [14]; at 11.0 µM -5% | [14]; at 33.0 µM -1%

O=[N+]([O-])C(=C(Sc1ccccc1)Sc1ccccc1)C(Cl)=C(Cl)Cl
active: [3]; at 100.0 µM 74% | [11]; at 100.0 µM 73% | [15]; at 100.0 µM 74% | [12]; at 33.0 µM 76% | [12]; at 100.0 µM 78% | [13]; [17] 71% | [14]; at 33.0 µM 76% | [14]; at 100.0 µM 74%
inactive: [1]; at 1.2 µM 14% | [1]; at 3.7 µM 30% | [1]; at 11.0 µM 45% | [1]; at 33.0 µM 56% | [1]; at 100.0 µM 59% | [3]; at 1.2 µM 2% | [3]; at 3.7 µM 17% | [3]; at 11.0 µM 44% | [3]; at 33.0 µM 59% | [4]; at 1.2 µM 4% | [4]; at 3.7 µM 8% | [4]; [16] 5% | [4]; at 11.0 µM 23% | [4]; at 33.0 µM 46% | [4]; [17] 53% | [4]; at 50.0 µM 19.6% | [4]; at 100.0 µM 50% | [5]; at 1.2 µM 12% | [5]; at 3.7 µM 26% | [5]; [16] 22% | [5]; at 11.0 µM 37% | [5]; at 33.0 µM 46% | [5]; [17] 26% | [5]; at 50.0 µM 46.5% | [5]; at 100.0 µM 46% | [6]; at 1.2 µM 4% | [6]; at 3.7 µM 7% | [6]; at 11.0 µM 19% | [6]; at 33.0 µM 27% | [6]; at 100.0 µM 28% | [7]; [16] 2% | [7]; [17] 53% | [7]; at 50.0 µM 62.6% | [8]; at 1.2 µM 4% | [8]; at 3.7 µM 16% | [8]; at 11.0 µM 26% | [8]; at 33.0 µM 37% | [8]; at 100.0 µM 32% | [9]; [16] 44% | [9]; [17] 33% | [9]; at 50.0 µM 32.8% | [10]; at 1.2 µM 6% | [10]; at 3.7 µM 18% | [10]; [16] -1% | [10]; at 11.0 µM 33% | [10]; at 33.0 µM 45% | [10]; [17] 59% | [10]; at 50.0 µM 60.2% | [10]; at 100.0 µM 50% | [11]; at 1.2 µM 1% | [11]; at 3.7 µM 15% | [11]; at 11.0 µM 39% | [11]; at 33.0 µM 59% | [15]; at 1.2 µM 8% | [15]; at 3.7 µM 19% | [15]; at 11.0 µM 40% | [15]; at 33.0 µM 60% | [12]; at 1.2 µM 13% | [12]; at 3.7 µM 24% | [12]; at 11.0 µM 58% | [13]; [16] 12% | [13]; at 50.0 µM 59.5% | [14]; at 1.2 µM 15% | [14]; at 3.7 µM 43% | [14]; at 11.0 µM 66%

COC(=O)C1=C(C(=O)OC)C2(C)C=CC1O2 (stereo unspecified)
active: [1]; at 33.0 µM 70% | [1]; at 100.0 µM 91% | [3]; at 100.0 µM 86% | [4]; at 33.0 µM 72% | [4]; at 50.0 µM 81.2% | [4]; at 100.0 µM 91% | [5]; at 50.0 µM 86.8% | [5]; at 100.0 µM 87% | [6]; at 100.0 µM 87% | [7]; at 50.0 µM 82.2% | [10]; at 33.0 µM 75% | [10]; [17] 74% | [10]; at 50.0 µM 89.6% | [10]; at 100.0 µM 94% | [11]; at 33.0 µM 91% | [11]; at 100.0 µM 97%
inactive: [1]; at 1.2 µM -1% | [1]; at 3.7 µM -4% | [1]; at 11.0 µM 21% | [2]; at 1.2 µM -11% | [2]; at 3.7 µM -34% | [2]; at 11.0 µM -12% | [2]; at 33.0 µM 20% | [2]; at 100.0 µM 19% | [3]; at 1.2 µM -4% | [3]; at 3.7 µM -9% | [3]; at 11.0 µM -3% | [3]; at 33.0 µM 32% | [4]; at 1.2 µM -15% | [4]; at 3.7 µM -13% | [4]; [16] -135% | [4]; at 11.0 µM 7% | [4]; [17] 53% | [5]; at 1.2 µM -2% | [5]; at 3.7 µM -1% | [5]; [16] -43% | [5]; at 11.0 µM 1% | [5]; at 33.0 µM 26% | [5]; [17] 43% | [6]; at 1.2 µM 1% | [6]; at 3.7 µM 15% | [6]; at 11.0 µM 17% | [6]; at 33.0 µM 33% | [7]; [16] -55% | [7]; [17] 63% | [8]; at 1.2 µM -7% | [8]; at 3.7 µM -5% | [8]; at 11.0 µM -4% | [8]; at 33.0 µM 15% | [8]; at 100.0 µM 42% | [10]; at 1.2 µM -9% | [10]; at 3.7 µM -3% | [10]; [16] -62% | [10]; at 11.0 µM 10% | [11]; at 1.2 µM -4% | [11]; at 3.7 µM -3% | [11]; at 11.0 µM 52% | [15]; at 1.2 µM -14% | [15]; at 3.7 µM -10% | [15]; at 11.0 µM -7%
